Unmarked numbers belong to inactive results.

The test system of the first test is Mel-DCC-11-R. In words: cell viability relative to DMSO control (fraction of DMSO control); higher = less cytotoxic, active = 0.8 or less. The settings on record: 1 µM; 120 h; vemurafenib co-treatment 0 µM. The procedure:
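Same 315-drug TargetMol library at 1 µM in duplicate, 120 h, ATPlite luminescence normalised to DMSO controls, on the vemurafenib-resistant subline Mel-DCC-11-R cultured alone or with 8 µM vemurafenib co-treatment (Mel-DCC-11-R + V).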
On to `COc1ccc(-c2cc(=S)ss2)cc1` [Anethole trithione], for which the cell viability was 1.04.

For the compound `COc1ccc2[nH]cc(CCNC(C)=O)c2c1` [Melatonine], the cell viability is 0.786 (active).

`O=C(CCBr)N1CCN(C(=O)CCBr)CC1` [Pipobroman]: the cell viability was 0.832.

With `CC1(C)O[C@H]2CC(=O)OC[C@]23[C@H]2CC[C@@]4(C)[C@H](c5ccoc5)OC(=O)[C@H]5O[C@]54[C@]2(C)C(=O)C[C@@H]13` [Limonin], the cell viability is 0.857.

For the compound `CC(C)C[C@H](NC(=O)CNC(=O)c1cc(Cl)ccc1Cl)B(O)O` [Ixazomib], the cell viability was 0.13 (active).

With `CS(=O)(=O)O.Cc1ccc(NC(=O)c2ccc(CN3CCN(C)CC3)cc2)cc1Nc1nccc(-c2cccnc2)n1` [Imatinib Mesylate], the cell viability is 0.94.

Consider `CCN(c1cc(-c2ccc(CN3CCOCC3)cc2)cc(C(=O)NCc2c(C)cc(C)[nH]c2=O)c1C)C1CCOCC1`, for which the cell viability was 0.831.

As to `CNC(=O)c1c(C)oc2cc(Oc3ncnc4cc(OC)c(OC)cc34)ccc12` [Fruquintinib], the cell viability was 1.09.

Take `O=C([O-])CCCc1ccccc1.[Na+]` [Sodium Phenylbutyrate]: the cell viability is 1.

As for `CN1CCN(c2ccc3nc(-c4c(N)c5c(F)cccc5[nH]c4=O)[nH]c3c2)CC1` [Dovitinib], the cell viability is 1.05.

Consider `CC1(C)CCC(C)(C)c2cc(NC(=O)c3ccc(C(=O)O)cc3)ccc21` [Tamibarotene], for which the cell viability is 0.958.

Regarding `CCCCCCCCCCCCCCCC(=O)OC/C=C(C)/C=C/C=C(C)/C=C/C1=C(C)CCCC1(C)C` [Retinol palmitate], the cell viability is 1.02.

On to `COc1cc2nccc(Oc3ccc(NC(=O)NC4CC4)c(Cl)c3)c2cc1C(N)=O` [Lenvatinib], for which the cell viability is 1.03.

`O=c1cc(-c2ccc(O)cc2)oc2cc(O)cc(O)c12` [Apigenin]: the cell viability was 0.972.

For `COc1cc2nccc(Oc3ccc(NC(=O)Nc4cc(C)on4)c(Cl)c3)c2cc1OC` [Tivozanib], the cell viability was 1.08.

As for `Nc1[nH]c(=O)ncc1F` [Fluorocytosine], the cell viability was 0.936.

With `CN(C)CCOc1ccc(/C(=C(/CCCl)c2ccccc2)c2ccccc2)cc1.O=C(O)CC(O)(CC(=O)O)C(=O)O` [Toremifene citrate], the cell viability is 0.981.

As to `Cl.N=c1ccn2c(n1)O[C@H]1[C@H](O)[C@@H](CO)O[C@H]12` [Cyclocytidine hydrochloride], the cell viability is 0.873.

Take `CC(C)CN(C[C@@H](O)[C@H](Cc1ccccc1)NC(=O)O[C@H]1CCOC1)S(=O)(=O)c1ccc(N)cc1` [Amprenavir]: the cell viability is 0.854.

For `C/C(=C\c1csc(C)n1)[C@@H]1C[C@@H]2O[C@]2(C)CCC[C@H](C)[C@H](O)[C@@H](C)C(=O)C(C)(C)[C@@H](O)CC(=O)N1` [Ixabepilone], the cell viability was 0.67 (active).

The same test, now with this note: 1 µM; 120 h; vemurafenib co-treatment 8 µM.
For the compound `COc1ccc(-c2cc(=S)ss2)cc1` [Anethole trithione], the cell viability was 1.13.

In the case of `COc1ccc2[nH]cc(CCNC(C)=O)c2c1` [Melatonine], the cell viability is 0.839.

On to `O=C(CCBr)N1CCN(C(=O)CCBr)CC1` [Pipobroman], for which the cell viability is 0.897.

In the case of `CC1(C)O[C@H]2CC(=O)OC[C@]23[C@H]2CC[C@@]4(C)[C@H](c5ccoc5)OC(=O)[C@H]5O[C@]54[C@]2(C)C(=O)C[C@@H]13` [Limonin], the cell viability was 1.11.

For `CC(C)C[C@H](NC(=O)CNC(=O)c1cc(Cl)ccc1Cl)B(O)O` [Ixazomib], the cell viability was 0.0834 (active).

Turning to `CS(=O)(=O)O.Cc1ccc(NC(=O)c2ccc(CN3CCN(C)CC3)cc2)cc1Nc1nccc(-c2cccnc2)n1` [Imatinib Mesylate], the cell viability was 1.1.

With `CCN(c1cc(-c2ccc(CN3CCOCC3)cc2)cc(C(=O)NCc2c(C)cc(C)[nH]c2=O)c1C)C1CCOCC1`, the cell viability was 0.967.

On to `CNC(=O)c1c(C)oc2cc(Oc3ncnc4cc(OC)c(OC)cc34)ccc12` [Fruquintinib], for which the cell viability was 1.05.

As to `O=C([O-])CCCc1ccccc1.[Na+]` [Sodium Phenylbutyrate], the cell viability is 1.07.

As for `CN1CCN(c2ccc3nc(-c4c(N)c5c(F)cccc5[nH]c4=O)[nH]c3c2)CC1` [Dovitinib], the cell viability was 1.08.

Turning to `CC1(C)CCC(C)(C)c2cc(NC(=O)c3ccc(C(=O)O)cc3)ccc21` [Tamibarotene], the cell viability is 1.21.

Regarding `CCCCCCCCCCCCCCCC(=O)OC/C=C(C)/C=C/C=C(C)/C=C/C1=C(C)CCCC1(C)C` [Retinol palmitate], the cell viability was 0.978.

In the case of `COc1cc2nccc(Oc3ccc(NC(=O)NC4CC4)c(Cl)c3)c2cc1C(N)=O` [Lenvatinib], the cell viability is 1.17.

Regarding `O=c1cc(-c2ccc(O)cc2)oc2cc(O)cc(O)c12` [Apigenin], the cell viability is 0.991.

Take `COc1cc2nccc(Oc3ccc(NC(=O)Nc4cc(C)on4)c(Cl)c3)c2cc1OC` [Tivozanib]: the cell viability is 1.08.

With `Nc1[nH]c(=O)ncc1F` [Fluorocytosine], the cell viability is 1.08.

In the case of `CN(C)CCOc1ccc(/C(=C(/CCCl)c2ccccc2)c2ccccc2)cc1.O=C(O)CC(O)(CC(=O)O)C(=O)O` [Toremifene citrate], the cell viability was 1.19.

As for `Cl.N=c1ccn2c(n1)O[C@H]1[C@H](O)[C@@H](CO)O[C@H]12` [Cyclocytidine hydrochloride], the cell viability is 0.599 (active).

Consider `CC(C)CN(C[C@@H](O)[C@H](Cc1ccccc1)NC(=O)O[C@H]1CCOC1)S(=O)(=O)c1ccc(N)cc1` [Amprenavir], for which the cell viability was 0.833.

On to `C/C(=C\c1csc(C)n1)[C@@H]1C[C@@H]2O[C@]2(C)CCC[C@H](C)[C@H](O)[C@@H](C)C(=O)C(C)(C)[C@@H](O)CC(=O)N1` [Ixabepilone], for which the cell viability was 0.377 (active).

The values are drawn from the supplement of paper PMC12808144.
